# In paper PMC11006913:
# Residue numbers refer to the chain shown, from its start.
# Target: T1, VENTX (Homo sapiens, UniProt O95231 78-163)
# T1 sequence: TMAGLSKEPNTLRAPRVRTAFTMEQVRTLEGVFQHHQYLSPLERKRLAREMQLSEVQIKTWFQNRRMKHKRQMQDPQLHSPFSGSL
# Experiment: PBM; 200 nM protein, PBS
# Details: dsDNA, one strand shown
row,Sequence,binding signal
1,CTGGGGCA,"8.21 upbm affinity estimate (log intensity, higher = more binding, comparable within an allelic series)"
2,ACTAATCG,"12.6 upbm affinity estimate (log intensity, higher = more binding, comparable within an allelic series)"

# Target: T2, SIX6 (Homo sapiens, UniProt O95475 114-200, L143V)
# T2 sequence: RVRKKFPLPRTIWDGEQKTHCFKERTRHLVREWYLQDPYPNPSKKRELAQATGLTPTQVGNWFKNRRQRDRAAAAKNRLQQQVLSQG
# Experiment: PBM; 200 nM protein, PBS
# Details: dsDNA, one strand shown
row,Sequence,binding signal
1,AGGTGCCC,"8.83 upbm affinity estimate (log intensity, higher = more binding, comparable within an allelic series)"
2,CGCACCGC,"8.89 upbm affinity estimate (log intensity, higher = more binding, comparable within an allelic series)"
3,GCAGCTGC,"9.05 upbm affinity estimate (log intensity, higher = more binding, comparable within an allelic series)"
4,CTGCTGGC,"8.74 upbm affinity estimate (log intensity, higher = more binding, comparable within an allelic series)"
5,AGACTATC,"9.83 upbm affinity estimate (log intensity, higher = more binding, comparable within an allelic series)"
6,CCAGGGGC,"8.71 upbm affinity estimate (log intensity, higher = more binding, comparable within an allelic series)"
7,GGGGCCCC,"8.85 upbm affinity estimate (log intensity, higher = more binding, comparable within an allelic series)"
8,CCGTCGCC,"8.91 upbm affinity estimate (log intensity, higher = more binding, comparable within an allelic series)"
9,CACGCCCC,"8.92 upbm affinity estimate (log intensity, higher = more binding, comparable within an allelic series)"
10,CCCTGATC,"9.63 upbm affinity estimate (log intensity, higher = more binding, comparable within an allelic series)"
11,ACGCAACG,"9.09 upbm affinity estimate (log intensity, higher = more binding, comparable within an allelic series)"

# Target: HOXA7 (Homo sapiens, UniProt P31268 116-202)
# Sequence (P31268 116-202): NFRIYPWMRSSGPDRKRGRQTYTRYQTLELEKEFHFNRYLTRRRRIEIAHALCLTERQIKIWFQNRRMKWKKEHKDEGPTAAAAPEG
# Experiment: PBM; 200 nM protein, PBS
# Details: dsDNA, one strand shown
row,Sequence,binding signal
1,ATATTAAT,"11.2 upbm affinity estimate (log intensity, higher = more binding, comparable within an allelic series)"
2,ATTTATGG,"10.6 upbm affinity estimate (log intensity, higher = more binding, comparable within an allelic series)"
3,GACCGACA,"8.51 upbm affinity estimate (log intensity, higher = more binding, comparable within an allelic series)"

# Target: HOXC10 (Homo sapiens, UniProt Q9NYD6 254-340)
# Sequence (Q9NYD6 254-340): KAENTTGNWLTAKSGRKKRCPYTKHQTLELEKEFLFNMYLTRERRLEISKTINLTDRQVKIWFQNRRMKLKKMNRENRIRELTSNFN
# Experiment: PBM; 200 nM protein, PBS
# Details: dsDNA, one strand shown
row,Sequence,binding signal
1,CTGCTGGC,"9.92 upbm affinity estimate (log intensity, higher = more binding, comparable within an allelic series)"
2,ATTTATGG,"12.5 upbm affinity estimate (log intensity, higher = more binding, comparable within an allelic series)"
3,GCCCGGGC,"9.84 upbm affinity estimate (log intensity, higher = more binding, comparable within an allelic series)"

# Target: ALX4 (Homo sapiens, UniProt Q9H161 200-286)
# Sequence (Q9H161 200-286): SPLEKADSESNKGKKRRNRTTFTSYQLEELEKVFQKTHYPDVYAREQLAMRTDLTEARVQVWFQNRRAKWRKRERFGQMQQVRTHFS
# Experiment: PBM; 200 nM protein, PBS
# Details: dsDNA, one strand shown
row,Sequence,binding signal
1,CGCACCGC,"8.06 upbm affinity estimate (log intensity, higher = more binding, comparable within an allelic series)"
2,GCAGCTGC,"7.95 upbm affinity estimate (log intensity, higher = more binding, comparable within an allelic series)"
3,AGGGGACC,"8.18 upbm affinity estimate (log intensity, higher = more binding, comparable within an allelic series)"
4,GGGGCCCC,"8.29 upbm affinity estimate (log intensity, higher = more binding, comparable within an allelic series)"

# Target: T3, SIX6 (Homo sapiens, UniProt O95475 114-200, H141N)
# T3 sequence: T2 sequence with H28N, V30L
# Experiment: PBM; 200 nM protein, PBS
# Details: dsDNA, one strand shown
row,Sequence,binding signal
1,AGGTGCCC,"8.91 upbm affinity estimate (log intensity, higher = more binding, comparable within an allelic series)"
2,CGCACCGC,"8.95 upbm affinity estimate (log intensity, higher = more binding, comparable within an allelic series)"
3,GCAGCTGC,"9.04 upbm affinity estimate (log intensity, higher = more binding, comparable within an allelic series)"
4,CTGCTGGC,"8.87 upbm affinity estimate (log intensity, higher = more binding, comparable within an allelic series)"
5,AGACTATC,"10.2 upbm affinity estimate (log intensity, higher = more binding, comparable within an allelic series)"
6,CCAGGGGC,"8.85 upbm affinity estimate (log intensity, higher = more binding, comparable within an allelic series)"
7,GGGGCCCC,"9 upbm affinity estimate (log intensity, higher = more binding, comparable within an allelic series)"
8,CCGTCGCC,"8.81 upbm affinity estimate (log intensity, higher = more binding, comparable within an allelic series)"
9,CACGCCCC,"9.05 upbm affinity estimate (log intensity, higher = more binding, comparable within an allelic series)"
10,CCCTGATC,"10.2 upbm affinity estimate (log intensity, higher = more binding, comparable within an allelic series)"
11,ACGCAACG,"9.09 upbm affinity estimate (log intensity, higher = more binding, comparable within an allelic series)"

# Target: T4, SIX6 (Homo sapiens, UniProt O95475 114-200, T165P)
# T4 sequence: T2 sequence with V30L, T52P
# Experiment: PBM; 200 nM protein, PBS
# Details: dsDNA, one strand shown
row,Sequence,binding signal
1,AGGTGCCC,"8.95 upbm affinity estimate (log intensity, higher = more binding, comparable within an allelic series)"
2,CGCACCGC,"8.88 upbm affinity estimate (log intensity, higher = more binding, comparable within an allelic series)"
3,GCAGCTGC,"9.02 upbm affinity estimate (log intensity, higher = more binding, comparable within an allelic series)"
4,CTGCTGGC,"8.81 upbm affinity estimate (log intensity, higher = more binding, comparable within an allelic series)"
5,AGACTATC,"9.59 upbm affinity estimate (log intensity, higher = more binding, comparable within an allelic series)"
6,CCAGGGGC,"8.79 upbm affinity estimate (log intensity, higher = more binding, comparable within an allelic series)"
7,GGGGCCCC,"8.87 upbm affinity estimate (log intensity, higher = more binding, comparable within an allelic series)"
8,CCGTCGCC,"9.06 upbm affinity estimate (log intensity, higher = more binding, comparable within an allelic series)"
9,CACGCCCC,"8.95 upbm affinity estimate (log intensity, higher = more binding, comparable within an allelic series)"
10,CCCTGATC,"9.31 upbm affinity estimate (log intensity, higher = more binding, comparable within an allelic series)"
11,ACGCAACG,"9.22 upbm affinity estimate (log intensity, higher = more binding, comparable within an allelic series)"

# Target: T5, VENTX (Homo sapiens, UniProt O95231 78-163, Y115F)
# T5 sequence: T1 sequence with Y38F
# Experiment: PBM; 200 nM protein, PBS
# Details: dsDNA, one strand shown
row,Sequence,binding signal
1,GAGGTACC,"8.14 upbm affinity estimate (log intensity, higher = more binding, comparable within an allelic series)"
2,CCCCTGGA,"8.01 upbm affinity estimate (log intensity, higher = more binding, comparable within an allelic series)"
3,CAGATTAA,"10.7 upbm affinity estimate (log intensity, higher = more binding, comparable within an allelic series)"
4,ATAATCTG,"10.1 upbm affinity estimate (log intensity, higher = more binding, comparable within an allelic series)"
5,GGATTACA,"9.18 upbm affinity estimate (log intensity, higher = more binding, comparable within an allelic series)"
6,CTGCTGGC,"7.71 upbm affinity estimate (log intensity, higher = more binding, comparable within an allelic series)"
7,CAGATTAG,"10.7 upbm affinity estimate (log intensity, higher = more binding, comparable within an allelic series)"
8,GCAGATTA,"10.4 upbm affinity estimate (log intensity, higher = more binding, comparable within an allelic series)"
9,GATTAATA,"11 upbm affinity estimate (log intensity, higher = more binding, comparable within an allelic series)"
10,CCCGACCC,"8.09 upbm affinity estimate (log intensity, higher = more binding, comparable within an allelic series)"
11,AGATTAGC,"10.4 upbm affinity estimate (log intensity, higher = more binding, comparable within an allelic series)"
12,CTGGGGCA,"8.17 upbm affinity estimate (log intensity, higher = more binding, comparable within an allelic series)"
13,ACAGATTA,"10.5 upbm affinity estimate (log intensity, higher = more binding, comparable within an allelic series)"
14,ACTAATCG,"11.5 upbm affinity estimate (log intensity, higher = more binding, comparable within an allelic series)"

# Target: T6, SIX6 (Homo sapiens, UniProt O95475 114-200, L167M)
# T6 sequence: T2 sequence with V30L, L54M
# Experiment: PBM; 200 nM protein, PBS
# Details: dsDNA, one strand shown
row,Sequence,binding signal
1,AGGTGCCC,"8.85 upbm affinity estimate (log intensity, higher = more binding, comparable within an allelic series)"
2,CGCACCGC,"8.89 upbm affinity estimate (log intensity, higher = more binding, comparable within an allelic series)"
3,GCAGCTGC,"9.06 upbm affinity estimate (log intensity, higher = more binding, comparable within an allelic series)"
4,CTGCTGGC,"8.92 upbm affinity estimate (log intensity, higher = more binding, comparable within an allelic series)"
5,AGACTATC,"9.99 upbm affinity estimate (log intensity, higher = more binding, comparable within an allelic series)"
6,CCAGGGGC,"8.77 upbm affinity estimate (log intensity, higher = more binding, comparable within an allelic series)"
7,GGGGCCCC,"8.88 upbm affinity estimate (log intensity, higher = more binding, comparable within an allelic series)"
8,CCGTCGCC,"8.97 upbm affinity estimate (log intensity, higher = more binding, comparable within an allelic series)"
9,CACGCCCC,"8.99 upbm affinity estimate (log intensity, higher = more binding, comparable within an allelic series)"
10,ACGCAACG,"9.12 upbm affinity estimate (log intensity, higher = more binding, comparable within an allelic series)"

# Target: T7, SIX6 (Homo sapiens, UniProt O95475 114-200, L143M)
# T7 sequence: T2 sequence with V30M
# Experiment: PBM; 200 nM protein, PBS
# Details: dsDNA, one strand shown
row,Sequence,binding signal
1,AGGTGCCC,"8.84 upbm affinity estimate (log intensity, higher = more binding, comparable within an allelic series)"
2,CGCACCGC,"8.96 upbm affinity estimate (log intensity, higher = more binding, comparable within an allelic series)"
3,GCAGCTGC,"9.14 upbm affinity estimate (log intensity, higher = more binding, comparable within an allelic series)"
4,CTGCTGGC,"8.85 upbm affinity estimate (log intensity, higher = more binding, comparable within an allelic series)"
5,AGACTATC,"10.2 upbm affinity estimate (log intensity, higher = more binding, comparable within an allelic series)"
6,CCAGGGGC,"8.78 upbm affinity estimate (log intensity, higher = more binding, comparable within an allelic series)"
7,GGGGCCCC,"8.91 upbm affinity estimate (log intensity, higher = more binding, comparable within an allelic series)"
8,CCGTCGCC,"8.82 upbm affinity estimate (log intensity, higher = more binding, comparable within an allelic series)"
9,CACGCCCC,"9.02 upbm affinity estimate (log intensity, higher = more binding, comparable within an allelic series)"
10,ACGCAACG,"9.21 upbm affinity estimate (log intensity, higher = more binding, comparable within an allelic series)"

# Target: T8, SIX6 (Homo sapiens, UniProt O95475 114-200, L143I)
# T8 sequence: T2 sequence with V30I
# Experiment: PBM; 200 nM protein, PBS
# Details: dsDNA, one strand shown
row,Sequence,binding signal
1,AGGTGCCC,"8.86 upbm affinity estimate (log intensity, higher = more binding, comparable within an allelic series)"
2,CGCACCGC,"9 upbm affinity estimate (log intensity, higher = more binding, comparable within an allelic series)"
3,GCAGCTGC,"9.05 upbm affinity estimate (log intensity, higher = more binding, comparable within an allelic series)"
4,CTGCTGGC,"8.83 upbm affinity estimate (log intensity, higher = more binding, comparable within an allelic series)"
5,CCAGGGGC,"8.85 upbm affinity estimate (log intensity, higher = more binding, comparable within an allelic series)"
6,GGGGCCCC,"8.93 upbm affinity estimate (log intensity, higher = more binding, comparable within an allelic series)"
7,CCGTCGCC,"8.94 upbm affinity estimate (log intensity, higher = more binding, comparable within an allelic series)"
8,CACGCCCC,"8.94 upbm affinity estimate (log intensity, higher = more binding, comparable within an allelic series)"
9,CCCTGATC,"9.69 upbm affinity estimate (log intensity, higher = more binding, comparable within an allelic series)"
10,ACGCAACG,"9.08 upbm affinity estimate (log intensity, higher = more binding, comparable within an allelic series)"
